PubChem BioAssay (NCI)
This is part of a sample that, as a whole, favours compounds with a hit. Of some 83,000 tested, about 20% had one in any assay.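 Cell lines were cultured in 96-well plates, exposed to a single compound concentration, and assessed for percent growth 48 hours later.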 Unmarked numbers belong to inactive results. Activity calls are given as the source filed them. How the source made its calls: active means growth percent below 10; inactive means the rest.

These compounds were tested on HOP-92 NSCLC (assay: NCI-60 one-dose screen, 48 h (100 = growth as untreated, 0 = no growth, -100 = all killed)). Details: 10 µM.

SMILES	growth
NC/C(=C/F)COc1ccc2nc(NCc3cccnc3)oc2c1	116%
O=c1[nH]c2ccccc2cc1CSc1ccccc1Nc1nccc(-c2ccc(Cl)cc2)n1	83.5%
CCn1c(SCC(=O)Nc2cccc(C(=O)/C=C/c3ccc(Br)cc3)c2)nc2ccccc2c1=O	76.9%
Fc1ccc(-c2cc3nc(C(Cl)Cl)nc(-c4ccc(F)cc4)n3n2)cc1	-3.1% (active)
Nn1c(N/N=C/c2nc3ccccc3s2)n[nH]c1=S	98.7%
Cc1ccc(NC(=O)CNc2cc(C(N)=O)cc(F)c2C)c(Cl)c1	74.9%
C=C(C=O)[C@@H]1CC[C@]2(C)[C@H](C(=O)C=C3[C@H]4C[C@](C)(C(=O)OC)CC[C@]4(C)CC[C@]32C)[C@@]1(C)CCC#N	-35.2% (active)
CC(=O)C1=C(C)NC(NNC(N)=S)=NC1c1ccccc1 (centres undefined)	78.4%
CS(=O)(=O)c1ccc(-n2cc(/C=N/O)c(-c3ccccc3)n2)cc1	87.9%
COc1ccc2c(c1)c(-c1cc(N)n3nc(-c4cn(C)c5ccc(OC)cc45)cc3n1)cn2C	86.8%
C=CCn1c(SCC(=O)Nc2ccc(C(=O)/C=C/c3cc(OC)c(OC)c(OC)c3)cc2)nnc1-c1c[nH]c2ccccc12	63.7%
CN1CCN(Cc2ccc(NC(=O)c3cncc(C#Cc4cnc5ccc(N6CCN(C)CC6)nn45)c3)cc2C(F)(F)F)CC1	-16.1% (active)
CCCSc1nc(Nc2ccc(/C(C)=N\NC(N)=S)cc2)c(C#N)c(-c2ccccc2)n1	-8.02% (active)
C[C@H]1c2[nH]c3ccccc3c2C[C@H]2C(=O)N(CCCCCCC(=O)NO)CC(=O)N21	67.6%
CC1(C)CC[C@]2(C(=O)N3CCOCC3)CC[C@]3(C)C(=CC[C@@H]4[C@@]5(C)C/C(=C/c6ccccn6)C(=O)C(C)(C)[C@@H]5CC[C@]43C)[C@@H]2C1	51.1%
C=C(C)[C@@H]1CC[C@]2(COC)CC[C@]3(C)[C@H](CC[C@@H]4[C@@]5(C)CCCNC(C)(C)[C@@H]5CC[C@]43C)[C@@H]12	74.9%
COc1cc(-c2nn(C(C)(C)C)cc2-c2ccnc(NCCCNS(=O)(=O)c3ccccc3)n2)ccc1Cl	71.9%

Each compound was assayed on NCI-H522 lung in the same assay as above. Details: 10 µM unless noted.

SMILES	growth
CC(O)c1cc2ccccc2c(=O)o1 (centres undefined)	98.6%
Cc1ccc(NC(=O)N[C@@H](Cc2cc(F)cc(F)c2)C(=O)NC2C(=O)N3C[C@H](O)C[C@H]3C(=O)N3CCCC[C@H]3C(=O)N[C@@H](CO)C(=O)N3C[C@H](C)C[C@H]3C(=O)O[C@H]2C)c(F)c1 (some centres undefined)	26.9%
O=c1[nH]c2ccccc2cc1CSc1ccccc1Nc1nccc(-c2ccc(Cl)cc2)n1	97.4%
CCn1c(SCC(=O)Nc2cccc(C(=O)/C=C/c3ccc(Br)cc3)c2)nc2ccccc2c1=O	84%
Fc1ccc(-c2cc3nc(C(Cl)Cl)nc(-c4ccc(F)cc4)n3n2)cc1	0.105% (active)
CCNC(=O)N1CCc2cc(OC)c(OCCc3ccc(OC)cc3)cc2C1c1ccc(OC)cc1C (centres undefined)	-8.18% (active)
C#CCOC(=O)[C@@H]1CCCN1CC#C	96.6%
CCNC(=O)N1CCc2cc(OC)c(OCCc3ccc(OC)cc3)cc2C1c1ccc(Cl)cc1C (centres undefined)	-16.2% (active)
COc1cc2nc(Cl)nc(Nc3cccc(C4=Nc5c(N)nc(N)nc5NC(c5ccc(Br)cc5)C4)c3)c2cc1OC (centres undefined)	68.2%
COc1ccc(C(=O)CSc2nc3c(c(Nc4ccc(S(N)(=O)=O)cc4)n2)CCCC3)cc1	91.4%
Cc1cccc2c3c(sc12)C(c1ccc(Cl)cc1)c1c(nc(CC(=O)Nc2ccccc2)[nH]c1=O)O3 (centres undefined)	26.9%
C=C(C=O)[C@@H]1CC[C@]2(C)[C@H](C(=O)C=C3[C@H]4C[C@](C)(C(=O)OC)CC[C@]4(C)CC[C@]32C)[C@@]1(C)CCC#N	52.5%
Nc1nc(-c2cccc([N+](=O)[O-])c2)c(N=Nc2ccccc2)s1	48.6%
COc1cc(OC)c(S(N)(=O)=O)cc1C(C)=O	103%
CCOC(=O)c1c(Nc2ccccc2)nn2c(-c3ccc(OC)cc3)ccnc12	88.1%
O=C(CCn1c[n+](CC(=O)c2ccc(-c3ccccc3)cc2)c2ccccc21)Nc1cccc2cccnc12	41.7%

SMILES	growth
N#C/C(=C\c1ccc(-c2ccc(Cl)cc2Cl)o1)c1ccc(F)cc1	88.1%
O=S(=O)(Nc1ccc2c(c1)OCO2)c1ccc(-c2cnc(C3CC3)o2)cc1	34.4%
COc1ccc(/C=C/C(=O)c2cc(S(N)(=O)=O)c(OC)cc2OC)cc1	78%
CS(=O)(=O)c1ccc(-n2cc(/C=N/O)c(-c3ccccc3)n2)cc1	70.3%
COc1ccc2c(c1)c(-c1cc(N)n3nc(-c4cn(C)c5ccc(OC)cc45)cc3n1)cn2C	109%
C#CC(=O)N(c1ccc(OC)cc1OC)C(C(=O)NCC(=O)OCC)c1cccs1 (centres undefined)	-72.2% (active)
C=CCn1c(SCC(=O)Nc2ccc(C(=O)/C=C/c3cc(OC)c(OC)c(OC)c3)cc2)nnc1-c1c[nH]c2ccccc12	35.7%
CC(C)(C)CC(C)(C)n1nnnc1C(Nc1nccs1)c1cc2cccc3ccc4cccc1c4c32 (centres undefined)	96.8%
Cc1ccc2c(c1)C(=O)/C(=C/c1cccc(F)c1)S2	93.2%
CC1(COc2ccc3ncc(C#Cc4cncc(C(=O)Nc5cccc(C(F)(F)F)c5)c4)n3n2)COC1	75.5%
O=C(Nc1nonc1-c1ccccc1)c1ccc(C(F)(F)F)cc1	82.7%
CN1CCN(Cc2ccc(NC(=O)c3cncc(C#Cc4cnc5ccc(N6CCN(C)CC6)nn45)c3)cc2C(F)(F)F)CC1	82.1%
COc1cccc2c1CN(C(=O)c1ccc(O)c(C(=O)N3Cc4ccc(OCCC[P+](c5ccccc5)(c5ccccc5)c5ccccc5)cc4C3)c1)C2	78%
CCCSc1nc(Nc2ccc(/C(C)=N\NC(N)=S)cc2)c(C#N)c(-c2ccccc2)n1	85.2%
C[C@H]1c2[nH]c3ccccc3c2C[C@H]2C(=O)N(CCCCCCC(=O)NO)CC(=O)N21	65.6%
Cc1cc(C)c(N2C(=O)CC(Nc3ccc(Cl)cc3Cl)C2=O)c(C)c1 (centres undefined)	93.6%
